High-throughput results from PubChem.
An excerpt weighted towards active compounds, which were near 12% of everything screened.
G9a block: blocks human histone lysine methyltransferase G9a; G9a H3K9 monomethylation, AlphaScreen, 2 h; Potency, µM (series often up to 102 µM), inactives show top-dose activity, negative = inhibition, most hits filed as inhibitors; AID 504332; 350,000 tested, 8.8% active; note: % is set by controls: 0 for no effect and ±100 for the full control effect; nearly all actives have a fitted effect of over 75% in size
Target sequence (Q96KQ7 913-1193 limits assumed): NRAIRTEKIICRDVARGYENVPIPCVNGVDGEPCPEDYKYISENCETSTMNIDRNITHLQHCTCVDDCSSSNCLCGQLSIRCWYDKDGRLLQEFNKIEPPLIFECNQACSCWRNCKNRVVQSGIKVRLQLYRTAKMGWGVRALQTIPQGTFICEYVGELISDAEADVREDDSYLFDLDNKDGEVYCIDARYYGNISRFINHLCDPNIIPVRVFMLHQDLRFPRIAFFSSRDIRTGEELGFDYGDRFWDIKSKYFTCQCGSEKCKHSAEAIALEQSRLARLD
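Chemiluminescent proximity detection of H3K9 monomethylation, read after 10 min bead incubation in the dark. Reaction: 20 nM G9a, 500 nM biotin-H3K9 peptide, 20 uM SAM cofactor, 2 h, room temperature, following 15 min enzyme-compound preincubation.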
BAZ2B block: blocks human BAZ2B; Potency, µM (series often up to 114 µM), without a hit: top-dose activity change, negative = inhibition, usual class: inhibitors; AlphaScreen BAZ2B-H3K14Ac peptide displacement; Q9UIF8; 360,000 tested, 4.4% active; note: % is set by controls: 0 for no effect and ±100 for the full control effect; nearly all actives have a fitted effect of over 60% in size
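Compounds, titrated to a top concentration of 110 uM, were incubated 30 min at room temperature with preformed BAZ2B/acetyl-K14 H3 peptide complex (50 nM each). Proximity signal was measured by AlphaScreen after 20 min with beads.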
JMJD2A Tudor inh: inhibitors of human JMJD2A Tudor domain | Potency, µM (highest dose often 114 µM), without a hit: top-dose activity change, negative = inhibition, actives largely listed as inhibitors | O75164 | 390,000 tested, 4.4% active | AlphaScreen JMJD2A-Tudor / H3K4me3 peptide binding; note: % is set by controls: 0 for no effect and ±100 for the full control effect; nearly all actives have a fitted effect of over 50% in size
Sfp inh: Sfp phosphopantetheinyl transferase inhibition; Q9F4F7; AID 1490; Biochemical Sfp PPTase activity, qHTS; 310,000 tested, 3.5% active; Potency, µM, without a hit: largest response in the series, negative = inhibition, usual class: inhibitors;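 note: the enzyme is Sfp with the accession as filed and its product quenches rhodamine fluorescence; 0% = enzyme reaction without inhibitor and -100% = no enzyme wells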
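Fluorescence-quenching assay: 15 nM Sfp-PPTase preincubated 15 min at room temperature with compound, then 5 uM rhodamine-CoA and 12.5 uM BHQ-2-labelled YbbR peptide added. Fluorescence (ex 525/em 598 nm) read at start and after 30 min; difference gives rate.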
L3MBTL1 block: L3MBTL1 (human) inhibition. Q9Y468. AlphaScreen L3MBTL1–H3K9me1 peptide binding. Potency, µM (doses to about 57.1 µM), inactives show top-dose activity, negative = inhibition, actives largely listed as inhibitors. 230,000 tested, 0.66% active; note: % is set by controls: 0 for no effect and ±100 for the full control effect; nearly all actives have a fitted effect of over 60% in size
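First, the protein-peptide complex forms for 30 min at room temperature (L3MBTL1 50 nM, biotinylated H3K9me1 peptide 75 nM). Next, compounds are pin-transferred and incubated 30 min. Finally, AlphaScreen beads are added and read after 30 min.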
HP1b binding inh: blocks HP1-beta chromodomain binding to methylated histone tails. P83916. AlphaScreen HP1-beta / biotin-H3K9me3 peptide binding. Potency, µM (titrated, usually from 114 µM), for inactives: at the highest dose activity change, negative = inhibition, hits mostly inhibitors. 390,000 tested, 0.56% active. AID 540317; note: nearly all actives have a fitted effect of over 70% in size
Target sequence (P83916 whole entry, looked up): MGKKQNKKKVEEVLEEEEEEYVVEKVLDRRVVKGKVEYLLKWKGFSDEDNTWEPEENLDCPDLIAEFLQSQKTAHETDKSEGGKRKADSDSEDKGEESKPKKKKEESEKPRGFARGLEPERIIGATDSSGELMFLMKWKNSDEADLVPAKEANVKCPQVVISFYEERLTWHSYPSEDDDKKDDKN
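HP1-beta protein (50 nM final) preincubated 30 min at room temperature with biotinylated H3(1-18)K9me3 peptide (50 nM) in PBS pH 7.4, 0.01% Tween-20, then compound added for 30 min. AlphaScreen streptavidin donor/nickel chelate acceptor beads (10 ug/mL final), 30 min dark, luminescence read.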
* = called active by the depositor; ? = inconclusive; / = no result given; [ ] = dose if it differs, or a comment. Calls come from the whole dose curve; as a rule, active = well fitted curve in the direction sought with a large enough effect; inconclusive = small, poorly fitted or top-dose-only effect, or another doubt; inactive = no such curve, though single readings can be large; an effect the other way counts as inactive or inconclusive. Potency is the fitted concentration of half-maximal effect.

SMILES | G9a block | BAZ2B block | JMJD2A Tudor inh | Sfp inh | L3MBTL1 block | HP1b binding inh
CCOc1ccc(-c2cn(-c3ccccc3OC)c(=S)[nH]2)cc1 | ? | -35% | -29% | 3% | / | 14%
O=C(Nn1c(COc2ccccc2)nc2ccccc2c1=O)C(Cl)(Cl)Cl | 50µM* | 0% | -12% | 11% | / | -1%
CSc1c(-c2ccccn2)c(N)nn1C(=O)C1CCC1 | / | 40% | 79% | -15% | 48% | 135%
O=c1oc(-c2cccc(S(=O)(=O)N3CCOCC3)c2)nc2ccccc12 | 10µM* | 40% | -7% | ? | ? | 41%
COc1ccc(C)cc1NC(=O)CSc1nnc(-c2ccccn2)n1Cc1ccco1 | -19%[59 µM] | ? | ? | -22% | -17% | 8%
O=C1C(=O)c2c(ccc3ccccc23)-c2ccccc21 | / | / | ? | / | / | -5%
O=C(NCCN1CCOCC1)C1CCN(Cc2ccccc2O)CC1 | 22µM* | 45µM* | 1.4µM* | -10% | / | ?
CC(=O)Nc1sc2c(c1C(c1cccc(Cl)c1)N1CCN(CCO)CC1)CCCC2 (stereo unspecified) | 50µM* | ? | ? | -2% | / | 4%
O=C(Nc1cccc(Cl)c1N1CCOCC1)c1cccnc1Cl | 2% | -11% | 7% | 20% | -5% | 42%
Cc1nc2nc[nH]n2c(=O)c1CCC(=O)Nc1ccc(F)cc1 | 5%[59 µM] | -5% | -6% | / | / | 58%
COc1cc([N+](=O)[O-])cc(/C=N/NC(=O)C(O)(c2ccccc2)c2ccccc2)c1O | -3% | ? | -28% | 0% | -6% | 18%
C#CCOCCOCCOCCNc1nc(N2CCN(C(=O)[C@H]([C@@H](C)CC)n3cc([C@@H](N)CO)nn3)CC2)nc(N2CCN(C(=O)[C@H]([C@@H](C)CC)n3cc([C@@H](N)Cc4ccc(O)cc4)nn3)CC2)n1 | -4%[12.7 µM] | 28µM* | 50µM* | 10% | -23% | 2%
COC(=O)c1sc(-c2ccc(C(C)(C)C)cc2)cc1NC(=O)c1ccccc1C(=O)O | -50% | 79µM* | -26% | -2% | / | 54%
N#Cc1ccccc1N=Cc1ccc(Br)cc1 | 5%[59 µM] | 3% | 11%[57.1 µM] | 15% | -3% | 0%
CCCCCc1ccc(OCCCC[n+]2ccc(C)cc2)c(CCCCC)c1 | / | -17% | -27% | 50µM* | 14% | 12%
C=CCN(CC=C)S(=O)(=O)c1ncn[nH]1 | ? | 79µM* | -34% | -24% | -5% | 15%
Cc1ccc(/C=C(\CCC(=O)O)c2nc3ccccc3s2)cc1[N+](=O)[O-] | -8%[59 µM] | -11% | -30% | -2% | 0% | 5%
Cc1cc(C)c2nc(-c3ccccn3)cc(C(=O)NCc3ccc(S(N)(=O)=O)cc3)c2c1 | 1% | -28% | -21% | 1% | -4%[11.4 µM] | 3%
COc1ccc(CCNS(=O)(=O)c2c(C)[nH]c(C)c2C(=O)N2CCCCC2)cc1OC | 8% | -16%[57.1 µM] | -5% | 13% | / | 54%
c1ccc2ncccc2c1 | / | / | -18% | / | 28% | 19%
CCc1ccc(N=c2c([N+](=O)[O-])nn(-c3ccc4c(c3)OCCO4)n2O)cc1 | 18µM* | 25µM* | 32µM* | -14% | / | ?
CC(/C=N/NC(=O)CSc1n[nH]c(=O)[nH]c1=O)=C\c1ccccc1 | 13% | 1% | 3% | 15% | 3% | 16%
O=C(O)COc1ccc2c(c1)O/C(=C\c1ccco1)C2=O | 10µM* | 40µM* | 20µM* | ? | / | 40µM*
CCCCC/C=C\C/C=C\C/C=C\C/C=C\CCCC(=O)C(F)(F)F | 18%[59 µM] | / | / | 28µM* | / | /
CNC(=S)Nc1ccc(C)cc1 | 14% | -19% | -10% | 4% | 5% | 1%
SMILES | G9a block | BAZ2B block | JMJD2A Tudor inh | Sfp inh | L3MBTL1 block | HP1b binding inh
COc1ccc([C@@H]2CC(=O)c3c(O)cc(O[C@@H]4O[C@H](CO[C@@H]5O[C@@H](C)[C@H](O)[C@@H](O)[C@H]5O)[C@@H](O)[C@H](O)[C@H]4O)cc3O2)cc1O | -27%[12.7 µM] | 50µM* | ? | -1% | / | -14%
CCOc1cc2c(cc1C=O)OC(C)C2 (stereo unspecified) | -6%[12.7 µM] | -11% | 1% | 15% | -3% | 30%
O=C(Cn1nnc(-c2cccs2)n1)NNC(=O)c1ccccc1Cl | -1% | -19% | -5% | 1% | -7% | 49%
CC(C)(CN1CCOCC1)NS(=O)(=O)c1ccccc1 | / | 9% | 3% | 7% | 6% | 57%
CCOC(=O)C1CCN(S(=O)(=O)Cc2ccccc2)C1=O (stereo unspecified) | 6%[59 µM] | 2% | -6% | -2% | 1% | 7%
CC(/C=C1\SC(=S)N(NC(=O)c2ccccc2C)C1=O)=C\c1ccccc1 | 28µM* | ? | ? | 3% | -3% | ?
CN1CCN(C(=S)Nc2ccc(S(N)(=O)=O)cc2)CC1 | 40µM* | -19% | 6% | 22µM* | -3% | 33%
O=C(COc1ccc(Br)cc1Cl)NC(=S)Nc1ccccn1 | 79µM* | -16% | -12% | 56µM* | / | 5%
COC1=C(Nc2ccccc2)C(=O)C(OC)=C(Nc2ccccc2)C1=O | / | / | -17% | / | / | 20%[57 µM]
Cc1ccc(CNC(=O)C2CCCN(S(=O)(=O)c3cn(C)cn3)C2)cc1 (stereo unspecified) | 3%[59 µM] | -3% | -22% | / | / | ?
O=C(N/C(=C\c1ccco1)C(=O)N1CCCC1)c1ccccc1 | 40µM* | -2% | -6% | -11% | / | 13%
O=C(Nc1nc2n(n1)C(c1ccccc1)C=C(c1ccccc1)N2)c1ccco1 (stereo unspecified) | 22µM* | 25µM* | -29% | 56µM* | -25% | 15%
Cc1cccc2nc(-c3ccc(N(C)C)cc3)c(Nc3ccc4c(c3)OCO4)n12 | 2.2µM* | / | -29% | / | / | 18%
COc1ccc(OC)c(S(=O)(=O)Nc2cccc(-c3ccc(N4CCCCCC4)nn3)c2)c1 | 21% | -19% | -31% | 8% | / | 2%[57 µM]
Cc1nnc2sc(SCC(=O)Nc3ccc(Br)cc3)nn2c1=O | -6% | 40µM* | ? | 15% | / | 44%
c1ccc(CN2CCC(Nc3nc(-c4cccs4)nc4ccccc34)CC2)cc1 | 35µM* | ? | ? | 79µM* | ? | 3%
O=C(O)Cn1cc(/C=N/Nc2ccc([N+](=O)[O-])cn2)c2ccccc21 | 45µM* | ? | ? | ? | / | ?
Cn1c(=O)n(C)c2cc(NC(=O)c3ccc(F)cc3)ccc21 | 11% | ? | -11% | 11% | / | 28%
C#CCOC(=O)NC(/C=C/CCCC)c1ccccc1 (stereo unspecified) | / | / | / | 20% | / | /
Cc1cccc(N2CCN(C(=O)Cn3ncc4c3-c3cc(C)ccc3OC4)CC2C)c1 (stereo unspecified) | ? | 32µM* | ? | / | / | -9%
O=C(O)c1cc(N/N=C/C(Cl)=C/c2ccccc2)ccc1Cl | 35µM* | 35µM* | -30% | -21% | -15% | 9%
